# Assay results taken from ChEMBL document CHEMBL5598561, “ASAP - In vitro binding kinetics” (2024).
# Biological target: Nonstructural protein 3 (Zika virus) (UniProt A0A024AXB9)
# Sequence (A0A024AXB9 as listed by the source): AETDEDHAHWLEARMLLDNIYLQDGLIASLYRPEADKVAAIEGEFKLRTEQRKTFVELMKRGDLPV
compound,measurement,setting,value
N#Cc1cc(Cl)cc([C@H](C#N)Nc2ccc3c(c2)CNC3)c1,pKD,"PRVABC59, Concentration 10.0 uM, Immobilization level 10000.0 pg/mm2, Rmax 24.0 pg/mm2, ka 238302.252 M-1s-1, kd 1.184 1/s",5.3
same,pKD,"PRVABC59, Concentration 10.0 uM, Immobilization level 12000.0 pg/mm2, Rmax 44.0 pg/mm2, ka 146250.163 M-1s-1, kd 0.612 1/s",5.38
same,pKD,"PRVABC59, Concentration 10.0 uM, Immobilization level 13000.0 pg/mm2, Rmax 28.0 pg/mm2, ka 315015.409 M-1s-1, kd 0.863 1/s",5.56
Cn1nc(C(=O)Nc2ccc3c(c2)CNC3)c2cc(Br)ccc21,pKD,"PRVABC59, Concentration 10.0 uM, Immobilization level 3900.0 pg/mm2, Rmax 7.0 pg/mm2, ka 186374.339 M-1s-1, kd 1.611 1/s",5.06
same,pKD,"PRVABC59, Concentration 10.0 uM, Immobilization level 4900.0 pg/mm2, Rmax 17.0 pg/mm2, ka 132352.529 M-1s-1, kd 1.379 1/s",4.98
same,pKD,"PRVABC59, Concentration 10.0 uM, Immobilization level 5500.0 pg/mm2, Rmax 22.0 pg/mm2, ka 128273.344 M-1s-1, kd 1.393 1/s",4.96
O=C(Nc1ccc(C2CNC2)cc1)c1cc(Cl)cc2[nH]ncc12,pKD,"PRVABC59, Concentration 10.0 uM, Immobilization level 10000.0 pg/mm2, Rmax 37.0 pg/mm2, ka 291088.891 M-1s-1, kd 2.184 1/s",5.12
same,pKD,"PRVABC59, Concentration 10.0 uM, Immobilization level 12000.0 pg/mm2, Rmax 69.0 pg/mm2, ka 224213.878 M-1s-1, kd 1.69 1/s",5.12
same,pKD,"PRVABC59, Concentration 10.0 uM, Immobilization level 13000.0 pg/mm2, Rmax 34.0 pg/mm2, ka 337518.302 M-1s-1, kd 1.709 1/s",5.3
O=C(Nc1ccc2c(c1)CNC2)c1cc(Cl)cc2nccnc12,pKD,"PRVABC59, Concentration 10.0 uM, Immobilization level 10000.0 pg/mm2, Rmax 21.0 pg/mm2, ka 195303.568 M-1s-1, kd 2.342 1/s",4.92
same,pKD,"PRVABC59, Concentration 10.0 uM, Immobilization level 12000.0 pg/mm2, Rmax 40.0 pg/mm2, ka 106100.572 M-1s-1, kd 1.111 1/s",4.98
same,pKD,"PRVABC59, Concentration 10.0 uM, Immobilization level 13000.0 pg/mm2, Rmax 32.0 pg/mm2, ka 148862.644 M-1s-1, kd 1.839 1/s",4.91
N#Cc1cc(C(=O)Nc2ccc3c(c2)CNC3)cc(C(F)(F)F)c1,pKD,"PRVABC59, Concentration 1.0 uM, Immobilization level 3900.0 pg/mm2, Rmax 43.0 pg/mm2, ka 266866.495 M-1s-1, kd 1.179 1/s",5.36
same,pKD,"PRVABC59, Concentration 10.0 uM, Immobilization level 4900.0 pg/mm2, Rmax 32.0 pg/mm2, ka 534169.763 M-1s-1, kd 0.781 1/s",5.84
same,pKD,"PRVABC59, Concentration 10.0 uM, Immobilization level 5500.0 pg/mm2, Rmax 33.0 pg/mm2, ka 604018.636 M-1s-1, kd 0.866 1/s",5.84
same,pKD,"PRVABC59, Concentration 10.0 uM, Immobilization level 10000.0 pg/mm2, Rmax 37.0 pg/mm2, ka 362843.113 M-1s-1, kd 0.996 1/s",5.56
same,pKD,"PRVABC59, Concentration 10.0 uM, Immobilization level 12000.0 pg/mm2, Rmax 65.0 pg/mm2, ka 232125.016 M-1s-1, kd 0.861 1/s",5.43
same,pKD,"PRVABC59, Concentration 10.0 uM, Immobilization level 13000.0 pg/mm2, Rmax 45.0 pg/mm2, ka 383567.228 M-1s-1, kd 0.798 1/s",5.68
O=C1NCc2c1cccc2C(=O)Nc1ccc2c(c1)CNC2,pKD,"PRVABC59, Concentration 10.0 uM, Immobilization level 3900.0 pg/mm2, Rmax 18.0 pg/mm2, ka 393715.885 M-1s-1, kd 4.071 1/s",4.99
same,pKD,"PRVABC59, Concentration 10.0 uM, Immobilization level 4900.0 pg/mm2, Rmax 15.0 pg/mm2, ka 235814.335 M-1s-1, kd 2.807 1/s",4.92
same,pKD,"PRVABC59, Concentration 10.0 uM, Immobilization level 5500.0 pg/mm2, Rmax 18.0 pg/mm2, ka 357121.96 M-1s-1, kd 4.231 1/s",4.93
same,pKD,"PRVABC59, Concentration 10.0 uM, Immobilization level 12000.0 pg/mm2, ka 172299.161 M-1s-1, kd 1.476 1/s",5.07
same,pKD,"PRVABC59, Concentration 10.0 uM, Immobilization level 13000.0 pg/mm2, Rmax 19.0 pg/mm2, ka 18937.32 M-1s-1, kd 1.323 1/s",4.16
NCc1ccc(NC(=O)c2cc(Cl)cc3[nH]ncc23)cc1F,pKD,"PRVABC59, Concentration 10.0 uM, Immobilization level 3900.0 pg/mm2, Rmax 23.0 pg/mm2, ka 241912.451 M-1s-1, kd 2.753 1/s",4.94
same,pKD,"PRVABC59, Concentration 10.0 uM, Immobilization level 4900.0 pg/mm2, Rmax 19.0 pg/mm2, ka 418363.843 M-1s-1, kd 3.02 1/s",5.14
same,pKD,"PRVABC59, Concentration 10.0 uM, Immobilization level 5500.0 pg/mm2, Rmax 22.0 pg/mm2, ka 268076.557 M-1s-1, kd 2.711 1/s",5
same,pKD,"PRVABC59, Concentration 10.0 uM, Immobilization level 12000.0 pg/mm2, Rmax 15.0 pg/mm2, ka 138303.314 M-1s-1, kd 1.565 1/s",4.95
same,pKD,"PRVABC59, Concentration 10.0 uM, Immobilization level 13000.0 pg/mm2, Rmax 64.0 pg/mm2, ka 32485.569 M-1s-1, kd 2.272 1/s",4.16
N[C@H]1CCCc2ccc(NC(=O)c3cc(Cl)cc4[nH]ncc34)cc21,pKD,"PRVABC59, Concentration 10.0 uM, Immobilization level 3900.0 pg/mm2, Rmax 27.0 pg/mm2, ka 296746.451 M-1s-1, kd 1.513 1/s",5.29
same,pKD,"PRVABC59, Concentration 10.0 uM, Immobilization level 4900.0 pg/mm2, Rmax 56.0 pg/mm2, ka 115778.511 M-1s-1, kd 1.284 1/s",4.96
same,pKD,"PRVABC59, Concentration 10.0 uM, Immobilization level 5500.0 pg/mm2, Rmax 46.0 pg/mm2, ka 170057.868 M-1s-1, kd 1.305 1/s",5.12
same,pKD,"PRVABC59, Concentration 10.0 uM, Immobilization level 10000.0 pg/mm2, Rmax 44.0 pg/mm2, ka 295859.47 M-1s-1, kd 1.578 1/s",5.27
same,pKD,"PRVABC59, Concentration 10.0 uM, Immobilization level 12000.0 pg/mm2, Rmax 41.0 pg/mm2, ka 173417.805 M-1s-1, kd 0.975 1/s",5.25
same,pKD,"PRVABC59, Concentration 10.0 uM, Immobilization level 13000.0 pg/mm2, Rmax 62.0 pg/mm2, ka 213953.785 M-1s-1, kd 1.191 1/s",5.25
O=C(Nc1ccc2c(c1)CCNCC2)c1cc(Cl)cc2[nH]ncc12,pKD,"PRVABC59, Concentration 10.0 uM, Immobilization level 3900.0 pg/mm2, Rmax 28.0 pg/mm2, ka 176787.489 M-1s-1, kd 0.385 1/s",5.66
same,pKD,"PRVABC59, Concentration 10.0 uM, Immobilization level 4900.0 pg/mm2, Rmax 58.0 pg/mm2, ka 81779.894 M-1s-1, kd 0.366 1/s",5.35
same,pKD,"PRVABC59, Concentration 10.0 uM, Immobilization level 5500.0 pg/mm2, Rmax 55.0 pg/mm2, ka 98394.506 M-1s-1, kd 0.363 1/s",5.43
same,pKD,"PRVABC59, Concentration 10.0 uM, Immobilization level 10000.0 pg/mm2, Rmax 51.0 pg/mm2, ka 117713.558 M-1s-1, kd 0.472 1/s",5.4
same,pKD,"PRVABC59, Concentration 10.0 uM, Immobilization level 12000.0 pg/mm2, Rmax 47.0 pg/mm2, ka 102680.383 M-1s-1, kd 0.29 1/s",5.55
same,pKD,"PRVABC59, Concentration 10.0 uM, Immobilization level 13000.0 pg/mm2, Rmax 85.0 pg/mm2, ka 77805.794 M-1s-1, kd 0.391 1/s",5.3
N[C@H]1CCc2ccc(NC(=O)c3cc(Cl)cc4[nH]ncc34)cc21,pKD,"PRVABC59, Concentration 10.0 uM, Immobilization level 3900.0 pg/mm2, Rmax 29.0 pg/mm2, ka 348858.596 M-1s-1, kd 0.945 1/s",5.57
same,pKD,"PRVABC59, Concentration 10.0 uM, Immobilization level 4900.0 pg/mm2, Rmax 45.0 pg/mm2, ka 214378.611 M-1s-1, kd 0.858 1/s",5.4
same,pKD,"PRVABC59, Concentration 10.0 uM, Immobilization level 5500.0 pg/mm2, Rmax 42.0 pg/mm2, ka 277409.149 M-1s-1, kd 0.816 1/s",5.53
same,pKD,"PRVABC59, Concentration 10.0 uM, Immobilization level 10000.0 pg/mm2, Rmax 43.0 pg/mm2, ka 267738.182 M-1s-1, kd 1.043 1/s",5.41
same,pKD,"PRVABC59, Concentration 10.0 uM, Immobilization level 12000.0 pg/mm2, Rmax 61.0 pg/mm2, ka 230496.11 M-1s-1, kd 0.784 1/s",5.47
same,pKD,"PRVABC59, Concentration 10.0 uM, Immobilization level 13000.0 pg/mm2, Rmax 48.0 pg/mm2, ka 351322.313 M-1s-1, kd 0.852 1/s",5.62
O=C(Nc1ccc2c(c1)CNC2)c1cc(C(F)(F)F)cc2[nH]ccc12,pKD,"PRVABC59, Concentration 10.0 uM, Immobilization level 3900.0 pg/mm2, Rmax 30.0 pg/mm2, ka 544431.648 M-1s-1, kd 0.73 1/s",5.87
same,pKD,"PRVABC59, Concentration 10.0 uM, Immobilization level 4900.0 pg/mm2, Rmax 46.0 pg/mm2, ka 302890.351 M-1s-1, kd 0.564 1/s",5.73
same,pKD,"PRVABC59, Concentration 10.0 uM, Immobilization level 5500.0 pg/mm2, Rmax 46.0 pg/mm2, ka 376673.864 M-1s-1, kd 0.583 1/s",5.81
same,pKD,"PRVABC59, Concentration 10.0 uM, Immobilization level 10000.0 pg/mm2, Rmax 31.0 pg/mm2, ka 377188.867 M-1s-1, kd 0.653 1/s",5.76
same,pKD,"PRVABC59, Concentration 10.0 uM, Immobilization level 12000.0 pg/mm2, Rmax 50.0 pg/mm2, ka 339395.125 M-1s-1, kd 0.433 1/s",5.89
same,pKD,"PRVABC59, Concentration 10.0 uM, Immobilization level 13000.0 pg/mm2, Rmax 43.0 pg/mm2, ka 290221.417 M-1s-1, kd 0.559 1/s",5.71
O=C(Nc1ccc2c(c1)CNCCC2)c1cc(Cl)cc2[nH]ncc12,pKD,"PRVABC59, Concentration 10.0 uM, Immobilization level 3900.0 pg/mm2, Rmax 31.0 pg/mm2, ka 773276.281 M-1s-1, kd 0.645 1/s",6.08
same,pKD,"PRVABC59, Concentration 10.0 uM, Immobilization level 4900.0 pg/mm2, Rmax 48.0 pg/mm2, ka 455527.731 M-1s-1, kd 0.593 1/s",5.89
same,pKD,"PRVABC59, Concentration 10.0 uM, Immobilization level 5500.0 pg/mm2, Rmax 50.0 pg/mm2, ka 530646.741 M-1s-1, kd 0.578 1/s",5.96
same,pKD,"PRVABC59, Concentration 10.0 uM, Immobilization level 10000.0 pg/mm2, Rmax 36.0 pg/mm2, ka 650451.64 M-1s-1, kd 0.663 1/s",5.99
same,pKD,"PRVABC59, Concentration 10.0 uM, Immobilization level 12000.0 pg/mm2, Rmax 60.0 pg/mm2, ka 669381.958 M-1s-1, kd 0.419 1/s",6.2
same,pKD,"PRVABC59, Concentration 10.0 uM, Immobilization level 13000.0 pg/mm2, Rmax 48.0 pg/mm2, ka 553000.714 M-1s-1, kd 0.56 1/s",5.99
CNC(=O)[C@H](Nc1ccc2c(c1)CNC2)c1cccc2[nH]ncc12,pKD,"PRVABC59, Concentration 10.0 uM, Immobilization level 3900.0 pg/mm2, Rmax 32.0 pg/mm2, ka 221759.296 M-1s-1, kd 2.211 1/s",5
same,pKD,"PRVABC59, Concentration 10.0 uM, Immobilization level 4900.0 pg/mm2, Rmax 43.0 pg/mm2, ka 260065.267 M-1s-1, kd 2.378 1/s",5.04
same,pKD,"PRVABC59, Concentration 10.0 uM, Immobilization level 5500.0 pg/mm2, Rmax 48.0 pg/mm2, ka 212060.721 M-1s-1, kd 2.045 1/s",5.02
same,pKD,"PRVABC59, Concentration 10.0 uM, Immobilization level 10000.0 pg/mm2, Rmax 60.0 pg/mm2, ka 93401.957 M-1s-1, kd 2.887 1/s",4.51
same,pKD,"PRVABC59, Concentration 10.0 uM, Immobilization level 12000.0 pg/mm2, Rmax 22.0 pg/mm2, ka 158759.097 M-1s-1, kd 1.348 1/s",5.07
same,pKD,"PRVABC59, Concentration 10.0 uM, Immobilization level 13000.0 pg/mm2, Rmax 39.0 pg/mm2, ka 126882.155 M-1s-1, kd 1.56 1/s",4.91
